TDP1 cell noCPT: qHTS for Inhibitors of human tyrosyl-DNA phosphodiesterase 1 (TDP1): qHTS in cells in absence of CPT; actives 15% (n = 420,000); DT40 Tdp1-/- hTDP1 cells, no CPT, ATP luminescence, 48 h; Potency, µM (doses to about 46.2 µM), for inactives: top-dose activity change, negative = growth inhibition, usual class: inhibitors; note: % is set by controls: 0 for no effect and ±100 for the full control effect; nearly all actives have a fitted effect of over 55% in size
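A cellular qHTS used chicken DT40 cells lacking endogenous Tdp1 but carrying stably transfected human TDP1. Compounds were applied without camptothecin, and cell growth kinetics were judged by ATP-dependent luminescence after ≥48 hr.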
HepG2 tox: kills HepG2 cells in TGF-b inhibitor counter-screen; HepG2 CAGA-GFP viability, ATP luminescence, 18 h; Potency, µM (titrated, usually from 46.1 µM), without a hit: at the top dose activity change, negative = cytotoxicity, most hits filed as cytotoxic; actives 0.76% (n = 410,000)
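HepG2 CAGA-GFP cells (1000/well, DMEM with 1% FBS) received compound, then TGF-beta at 500 pg/mL final, and were incubated 18 hours at 37 degrees C. Viability was read by CellTiter-Glo luminescence. Media-only wells were set as complete cell-killing and DMSO as no toxicity.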
HT1080 IDH1KD tx: kills HT-1080 cells with IDH1 knockdown; HT-1080 IDH1 knockdown viability, ATP luminescence, 48 h; Potency, µM (highest dose often 46.1 µM), for inactives: at the highest dose activity, negative = toxicity, actives largely listed as cytotoxic; actives 2% (n = 360,000);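 note: 0% = DMSO wells and -100% = cell-free medium wells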
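CellTiter-Glo luminescence after 48 h compound exposure at 37 degrees C of IDH1-knockdown HT-1080 cells in 5% FBS RPMI. %Activity scaled between DMSO wells and cell-free media wells, with curves fitted and assigned curve classes.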
TGFb inhibitor: blocks TGF-b signaling | HepG2 CAGA-GFP TGF-b/SMAD3 reporter, GFP fluorescence, 18 h; TGF-beta stimulated, 500 pg/mL final | Potency, µM (series often up to 46.1 µM), for the others: at the highest dose activity, negative = inhibition, actives largely listed as inhibitors | actives 1.2% (n = 410,000) | AID 588855; note: % is set by controls: 0 for no effect and ±100 for the full control effect; nearly all actives have a fitted effect of over 65% in size
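GFP signal (ex488/em500-530) from TGF-beta-stimulated HEPG2 CAGA-GFP cells, 500 pg/mL final, 18 h at 37 degrees C in DMEM plus 1% FBS, normalized to unstimulated and DMSO-stimulated controls.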
DT40 TDP1 CPT: growth inhibition of DT40 Tdp1-/-;hTDP1 cells with camptothecin (screen for TDP1 inhibitors). chicken DT40 Tdp1-/-;hTDP1 cells + 20 nM CPT, ATP luminescence, 48 h. Potency, µM (doses to about 46.2 µM), inactives show top-dose activity change, negative = growth inhibition, usual class: inhibitors. actives 12% (n = 420,000). AID 686979; note: % is set by controls: 0 for no effect and ±100 for the full control effect; nearly all actives have a fitted effect of over 55% in size
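Cell growth measured by CellTiter-Glo luminescence after a minimum 48 h, 37 C compound exposure with 20 nM CPT in Tdp1-knockout DT40 cells stably expressing hTDP1, seeded 400/well; qHTS titration format.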
HT1080NT lethal: kills 2HG-producing HT-1080-NT fibrosarcoma cells | AID 686970 | HT-1080-NT fibrosarcoma viability, CellTiter-Glo ATP luminescence, 48 h | actives 1.6% (n = 360,000) | Potency, µM (doses to about 46.1 µM), without a hit: at the highest dose activity, negative = less viability, most hits filed as cytotoxic;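 note: NT is the 2HG producing partner of a matched IDH1 knockdown line; 0% = DMSO-treated cells and -100% = media-only wells without cells; nearly all actives have a fitted effect of over 55% in size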
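Toxicity toward the 2HG-producing NT line was scored as %Activity, normalised to DMSO and no-cell wells, from CellTiter-Glo luminescence after 48 hours' treatment.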
Starred values were filed as active, the others as inactive; ! = a repeat was not active; [ ] = dose if it differs, or a comment. In the library only some 17% were active in any assay of this set; here they are far more common. Calls come from the whole dose curve; as a rule, active = well fitted curve in the direction sought with a large enough effect; inconclusive = small, poorly fitted or top-dose-only effect, or another doubt; inactive = no such curve, though single readings can be large; an effect the other way counts as inactive or inconclusive. Potency is the fitted concentration of half-maximal effect.

`COCCN1C[C@@H](CO)O[C@@H](n2cnc3c(N4CCCC4)ncnc32)C1` gave TDP1 cell noCPT 5%, HepG2 tox -2%, HT1080 IDH1KD tx 13%, TGFb inhibitor 12%, DT40 TDP1 CPT 1% and HT1080NT lethal inconclusive.
`CN(Cc1ccccc1)C(=O)c1ccc(NC(=O)Cc2cccc(NC(=O)C3CCCN(C(=O)CCc4ccccc4)C3)c2)cc1` (stereo not drawn) gave TDP1 cell noCPT inconclusive, HepG2 tox -2%, HT1080 IDH1KD tx -5%, TGFb inhibitor inconclusive, DT40 TDP1 CPT inconclusive and HT1080NT lethal -2%.
`O=C1NNC(=O)C1c1ccccc1` gave TDP1 cell noCPT 1%, HepG2 tox 9%, HT1080 IDH1KD tx 10%, TGFb inhibitor 15%, DT40 TDP1 CPT -1% and HT1080NT lethal 0%.
O=c1c(S(=O)(=O)c2ccccc2)cn(Cc2cccc(F)c2)c2cc(N3CCCC3)c(F)cc12 was read as TDP1 cell noCPT inconclusive, HepG2 tox -25%, TGFb inhibitor -24% and DT40 TDP1 CPT inconclusive.
Screening CCOc1nc(Nc2ccc(OC)cc2OC)nc(OCC)n1 returned TDP1 cell noCPT 16µM*, HepG2 tox -20%, HT1080 IDH1KD tx -2%, TGFb inhibitor -20%, DT40 TDP1 CPT -23% and HT1080NT lethal -4%.
For CCN1C(=O)[C@H]2[C@@H](c3ccc(-c4ccc(Cl)c(Cl)c4)cc3)N3CCCC[C@@]3(C(=O)OC)[C@H]2C1=O the results were TDP1 cell noCPT 6.5µM*, HepG2 tox 2%, HT1080 IDH1KD tx 29%, TGFb inhibitor 4%, DT40 TDP1 CPT 10µM* and HT1080NT lethal 0%.
For C=CCNC(=O)C1CCN(S(=O)(=O)c2ccc(Br)cc2)CC1 the results were TDP1 cell noCPT 16µM*, HepG2 tox -1%, HT1080 IDH1KD tx -9%, TGFb inhibitor inconclusive, DT40 TDP1 CPT inconclusive and HT1080NT lethal 0%.
Screening O=c1c2ccccc2nnn1-c1ccccc1[N+](=O)[O-] returned TDP1 cell noCPT -29%, HepG2 tox -1%, HT1080 IDH1KD tx 6%, TGFb inhibitor -14%, DT40 TDP1 CPT -8% and HT1080NT lethal 3%.
Screening COc1ccc(-n2c(=O)[nH]c3cc(C(=O)NCCc4ccccc4)ccc3c2=O)cc1OC returned TDP1 cell noCPT 18µM*!, HepG2 tox -47%, HT1080 IDH1KD tx -2%, TGFb inhibitor -12%, DT40 TDP1 CPT inconclusive and HT1080NT lethal 4%.
Screening Cc1ccc(/C=N\NC(=O)COc2ccc(C)cc2[N+](=O)[O-])cc1 returned TDP1 cell noCPT inconclusive, HepG2 tox -13%, HT1080 IDH1KD tx 20%, TGFb inhibitor 0%, DT40 TDP1 CPT inconclusive and HT1080NT lethal 0%.
Screening Cc1cc([N+](C)(C)C)cc(C)c1/C=C/c1ccnc2ccccc12 returned TDP1 cell noCPT 3.2µM*, HepG2 tox -15%, TGFb inhibitor -12% and DT40 TDP1 CPT 3.5µM*.
Screening CCOc1ccc2[nH]c(=O)c(CN(Cc3ccccc3OC)C(=O)c3ccccc3)cc2c1 returned TDP1 cell noCPT 3.3µM*, HepG2 tox -13%, HT1080 IDH1KD tx inconclusive, TGFb inhibitor 3%, DT40 TDP1 CPT 6.5µM* and HT1080NT lethal -7%.
For COc1ccc(-c2cccc(NC(=O)c3cccs3)c2)nn1 the results were TDP1 cell noCPT inconclusive, HepG2 tox -7%, HT1080 IDH1KD tx -11%, TGFb inhibitor -8%, DT40 TDP1 CPT inconclusive and HT1080NT lethal 11%.
CCOc1cccc2cc(-c3nc4sc5c(c4c(=O)[nH]3)CCC(C(C)(C)C)C5)c(=O)oc12 (stereo not drawn) was read as TDP1 cell noCPT -3%, HepG2 tox 9%, TGFb inhibitor 24% and DT40 TDP1 CPT -6%.
Screening O=C(NCCc1ccc(Cl)cc1)C1CCN(C(=O)c2ccc(F)cc2)CC1 returned TDP1 cell noCPT 18µM*, HepG2 tox 1%, HT1080 IDH1KD tx 2%, TGFb inhibitor -2%, DT40 TDP1 CPT inconclusive and HT1080NT lethal -13%.
`c1ccc2c(c1)OCC(c1csc3ncnc(N4CCOCC4)c13)O2` (stereo not drawn) gave TDP1 cell noCPT inconclusive, HepG2 tox -1%, HT1080 IDH1KD tx 9%, TGFb inhibitor -3%, DT40 TDP1 CPT inconclusive and HT1080NT lethal 10%.
For Cc1nc2ccccc2c2oc(C(=O)N3CCc4ccccc4C3)cc12 the results were TDP1 cell noCPT 16µM*, HepG2 tox -28%, HT1080 IDH1KD tx 0%, TGFb inhibitor -29%, DT40 TDP1 CPT 23µM* and HT1080NT lethal 1%.
CNc1nc(SC)nc2ccccc12 was read as TDP1 cell noCPT inconclusive, HepG2 tox 0%, HT1080 IDH1KD tx 1%, TGFb inhibitor -6%, DT40 TDP1 CPT -4% and HT1080NT lethal 5%.
`COc1ccc(CCNC(=O)Cc2ccsc2)cc1` gave TDP1 cell noCPT 10%, HepG2 tox -7%, HT1080 IDH1KD tx 7%, TGFb inhibitor -8%, DT40 TDP1 CPT -3% and HT1080NT lethal 28%.
COc1ccc(CCNC(=O)c2ccc(Cn3c(=O)c4ccccc4n(Cc4cccc(Cl)c4)c3=O)cc2)cc1OC was read as TDP1 cell noCPT 10µM*, HepG2 tox -19%, TGFb inhibitor inconclusive and DT40 TDP1 CPT 21µM*.
Screening Cc1cccc(NC(=O)c2ccc(-c3nc(CSc4ccccc4)c(C)o3)cc2)c1C returned TDP1 cell noCPT inconclusive, HepG2 tox -59%, TGFb inhibitor -15% and DT40 TDP1 CPT 5.2µM*.
For Cc1ccc([C@H]2C(C(=O)O)=CC[C@@H](c3ccc(C)cc3)N2S(=O)(=O)c2ccc(C)cc2)cc1 the results were TDP1 cell noCPT -10%, HepG2 tox -4%, HT1080 IDH1KD tx -12%, TGFb inhibitor 1%, DT40 TDP1 CPT -4% and HT1080NT lethal -4%.
